In PubChem BioAssay (Tox21):
Inconclusive results are not listed. Calls of active or inactive are those of the source. Unless noted, calls come from the whole dose curve; as a rule, active = well fitted curve in the direction sought with a large enough effect in the repeat runs; inconclusive = weak or mixed curves; inactive = no such curve, though single readings can be large; an effect the other way counts as inactive or inconclusive.

Columns and labels:
[1] = A CellTox Green Cytotoxicity Assay to monitor cytotoxicity in HepG2 cells - 0 hour (AID 1224882); note: nearly all actives have a fitted effect of over 35% in size
Procedure, shortened: (§1)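 Real-time, homogeneous cytotoxicity readout: dead-cell DNA staining by CellTox Green in HepG2 monolayers, fluorescence measured at timed intervals up to 40 h of continuous compound exposure.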

[2] = A CellTox Green Cytotoxicity Assay to monitor cytotoxicity in HepG2 cells - 32 hour (AID 1224883); note: nearly all actives have a fitted effect of over 50% in size
Procedure, shortened: as §1

[3] = A CellTox Green Cytotoxicity Assay to monitor cytotoxicity in HEK293 cells - 8 hour (AID 1224884); note: nearly all actives have a fitted effect of over 35% in size
Procedure, shortened: (§2)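 Cytotoxicity was tracked continuously in HEK293 cells by a DNA-binding dye excluded from viable cells. Compounds were transferred in DMSO 5 h after seeding; fluorescence was recorded at intervals up to 40 h.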

[4] = qHTS RealTime-Glo MT Cell Viability Assay in HepG2 cells - 16 hour (AID 1224885); note: nearly all actives have a fitted effect of over 50% in size
Procedure, shortened: (§3)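 Tox21 10K library screened in qHTS format on HepG2 cells carrying RealTime-Glo reagents. Compounds were added after a 5 h preincubation, and the luminescent signal from continuous culture was measured repeatedly during 40 h treatment.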

[5] = qHTS RealTime-Glo MT Cell Viability Assay in HEK293 cells - 24 hour (AID 1224886); note: top concentration of the series differs between compounds; nearly all actives have a fitted effect of over 50% in size
Procedure, shortened: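 Luminescence generated by NanoLuc from substrate produced by living HEK293 cells served as the viability signal. Each value reflects the reading at its stated time point during continuous 40 h compound exposure at 37 C.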

[6] = qHTS RealTime-Glo MT Cell Viability Assay in HEK293 cells - 8 hour (AID 1224887); note: top concentration of the series differs between compounds; nearly all actives have a fitted effect of over 50% in size
Procedure, shortened: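 Nonlytic bioluminescent viability monitoring. HEK293 at 600 cells/well with reagent; 5 h settle; compound transfer by pintool; plates held at 37 C and read at set time points.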

[7] = A CellTox Green Cytotoxicity Assay to monitor cytotoxicity in HEK293 cells - 16 hour (AID 1224888); note: nearly all actives have a fitted effect of over 35% in size
Procedure, shortened: as §2

[8] = qHTS RealTime-Glo MT Cell Viability Assay in HepG2 cells - 0 hour (AID 1224889); note: nearly all actives have a fitted effect of over 50% in size
Procedure, shortened: as §3

[9] = A CellTox Green Cytotoxicity Assay to monitor cytotoxicity in HepG2 cells - 8 hour (AID 1224890); note: nearly all actives have a fitted effect of over 45% in size
Procedure, shortened: as §1

[10] = qHTS assay to identify small molecule antagonists of the estrogen receptor alpha (ER-alpha) signaling pathway using the BG1 cell line in the presence of 0.1 nM 17-beta-estradiol - cell viability counter screen (AID 1259241); note: nearly all actives have a fitted effect of over 40% in size
Procedure, shortened: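 In this screen, hormone-deprived VM7Luc4E2 cells were seeded at 4,000 per well, dosed with compound and 0.1 nM estradiol final, and incubated 22 hr at 37C and 5% CO2; fluorogenic live-cell protease signal reported viability.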

[11] = qHTS assay to identify small molecule antagonists of the androgen receptor (AR) signaling pathway using the MDA cell line in the presence of 0.5 nM R1881 - cell viability counter screen (AID 1259242); note: nearly all actives have a fitted effect of over 45% in size
Procedure, shortened: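 Cytotoxicity toward MDA-kb2 cells is measured by CellTiter-Fluor live-cell protease fluorescence after 16 hr compound exposure at 37C in the presence of 0.5 nM R1881 stimulator.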

[12] = target: Estrogen receptor (Homo sapiens) (UniProt P03372); experiment: qHTS assay to identify small molecule antagonists of the estrogen receptor alpha (ER-alpha) signaling pathway using the BG1 cell line in the presence of 0.1 nM 17-beta-estradiol (AID 1259244); note: nearly all actives have a fitted effect of over 50% in size
Sequence of Estrogen receptor (Homo sapiens) (P03372 whole entry, looked up): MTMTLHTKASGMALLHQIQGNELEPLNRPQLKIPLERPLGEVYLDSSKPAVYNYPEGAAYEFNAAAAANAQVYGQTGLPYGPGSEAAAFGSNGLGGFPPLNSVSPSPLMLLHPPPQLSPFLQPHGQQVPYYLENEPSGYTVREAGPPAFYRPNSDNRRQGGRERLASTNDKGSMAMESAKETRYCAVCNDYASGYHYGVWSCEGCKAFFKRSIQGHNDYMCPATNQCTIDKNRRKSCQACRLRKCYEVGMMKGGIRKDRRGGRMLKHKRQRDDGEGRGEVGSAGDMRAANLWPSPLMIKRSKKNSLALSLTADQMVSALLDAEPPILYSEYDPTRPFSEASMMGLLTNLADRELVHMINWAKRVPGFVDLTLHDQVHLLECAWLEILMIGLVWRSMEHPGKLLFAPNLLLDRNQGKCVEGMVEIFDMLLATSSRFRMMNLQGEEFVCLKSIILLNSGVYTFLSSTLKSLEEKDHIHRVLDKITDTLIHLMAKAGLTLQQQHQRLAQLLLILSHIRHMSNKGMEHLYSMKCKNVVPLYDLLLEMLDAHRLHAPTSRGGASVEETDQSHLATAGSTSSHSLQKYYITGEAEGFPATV
Procedure, shortened: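 After 5 days in hormone-depleted medium (charcoal-stripped serum, no phenol red), VM7Luc4E2 cells were seeded, incubated 24 h, then co-treated with compound and 0.1 nM (final) estradiol for 22 h before luminescence detection.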

[13] = qHTS assay to identify small molecule HDAC inhibitors (AID 1259364); note: top concentration of the series differs between compounds; nearly all actives have a fitted effect of over 45% in size
Procedure, shortened: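 Homogeneous cell-based luminescent assay of endogenous class I/II HDAC activity; HCT-116 cells, 2 h compound exposure, 30 min HDAC-Glo development at RT.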

[14] = qHTS assay to identify small molecule HDAC inhibitors - cell viability counter screen (AID 1259365)
Procedure, shortened: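 Measured quantity is CellTiter-Glo luminescence from wild-type HCT-116 cells after compound incubation of 2hr at 37C, 5% CO2; reagent developed 30min at room temperature.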

[15] = qHTS assay to identify small molecule agonists of the sonic hedgehog signaling (Shh) pathway - cell viability counter screen (AID 1259366); note: nearly all actives have a fitted effect of over 50% in size
Procedure, shortened: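 In quantitative high-throughput format, 3T3 Gli1-Luc cells were exposed to compounds for 24hr and multiplexed for viability using CellTiter-Fluor, incubated 1hr at 37C before the fluorescence read.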

[16] = qHTS assay to identify small molecule agonists of the sonic hedgehog signaling (Shh) pathway (AID 1259368; calls by dose curve;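 note: NIH/3T3-derived 3T3Gli1-Luc cells carrying a stable Gli1-driven firefly luciferase reporter; series mostly up to about 92 µM; nearly all actives have a fitted effect of over 15% in size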)
Procedure, shortened: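 Steps: seed 3T3 Gli1-Luc cells, incubate 4 hr at 37 C, pin-transfer compounds in DMSO alongside a positive control, incubate 24 hr, add luciferase detection reagent, wait 30 min at room temperature, read luminescence.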

[17] = qHTS assay to identify small molecule antagonists of the sonic hedgehog signaling (Shh) pathway (AID 1259369; calls by dose curve; note: nearly all actives have a fitted effect of over 45% in size)
Procedure, shortened: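 Inhibition of Shh signalling is measured as reduced Gli1-response-element firefly luciferase output in an NIH/3T3-derived stable reporter clone stimulated with conditioned medium for 24hr.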

[18] = qHTS assay to identify small molecule antagonists of the sonic hedgehog signaling (Shh) pathway - cell viability counter screen (AID 1259367); note: nearly all actives have a fitted effect of over 55% in size
Procedure, shortened: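 Cells: 3T3 Gli1-Luc, 2,000/well, 4 hr pre-incubation. Compounds in DMSO, then conditioned medium. Incubation 24 hr, 37C, 5% CO2. CellTiter-Fluor at 23 hr, 1 hr, fluorescence.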

[19] = target: Androgen receptor (Homo sapiens) (UniProt P10275); experiment: qHTS assay to identify small molecule antagonists of the androgen receptor (AR) signaling pathway using the MDA cell line in the presence of 0.5 nM R1881 (AID 1259243); note: nearly all actives have a fitted effect of over 50% in size
Sequence of Androgen receptor (Homo sapiens) (P10275 whole entry, looked up): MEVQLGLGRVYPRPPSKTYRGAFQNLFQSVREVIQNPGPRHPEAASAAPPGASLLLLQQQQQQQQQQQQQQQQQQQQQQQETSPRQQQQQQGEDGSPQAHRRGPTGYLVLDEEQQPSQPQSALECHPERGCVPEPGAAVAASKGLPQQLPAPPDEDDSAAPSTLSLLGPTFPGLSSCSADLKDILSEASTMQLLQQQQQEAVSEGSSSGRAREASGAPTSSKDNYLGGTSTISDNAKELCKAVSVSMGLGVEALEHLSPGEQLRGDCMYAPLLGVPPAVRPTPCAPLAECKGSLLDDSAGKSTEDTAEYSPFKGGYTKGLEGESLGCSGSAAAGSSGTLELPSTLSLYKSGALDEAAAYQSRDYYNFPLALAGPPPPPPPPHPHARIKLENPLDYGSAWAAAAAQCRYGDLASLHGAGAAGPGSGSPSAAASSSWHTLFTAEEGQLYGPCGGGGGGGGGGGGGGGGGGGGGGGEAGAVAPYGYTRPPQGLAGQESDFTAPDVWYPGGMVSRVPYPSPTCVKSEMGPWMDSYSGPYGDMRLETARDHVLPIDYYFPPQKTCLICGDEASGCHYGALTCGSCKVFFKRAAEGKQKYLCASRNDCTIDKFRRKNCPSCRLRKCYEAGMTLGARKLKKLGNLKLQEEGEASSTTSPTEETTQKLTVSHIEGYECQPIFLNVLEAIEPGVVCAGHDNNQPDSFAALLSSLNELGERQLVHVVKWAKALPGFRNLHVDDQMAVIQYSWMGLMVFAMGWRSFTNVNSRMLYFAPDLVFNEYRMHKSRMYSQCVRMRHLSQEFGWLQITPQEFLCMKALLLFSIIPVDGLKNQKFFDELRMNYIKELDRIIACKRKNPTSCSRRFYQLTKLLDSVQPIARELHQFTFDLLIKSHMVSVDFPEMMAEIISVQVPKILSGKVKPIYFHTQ
Procedure, shortened: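 Steps: seed MDA-kb2 cells, incubate 5 hr at 37C; pin-transfer compounds in DMSO; add R1881 to 0.5 nM final; incubate 16 hr; add ONE-Glo, wait 30 min at room temperature; read luminescence.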

Measured: Potency

CCCCCCCCCCCCCc1ccccc1
not listed: [18] | [19]
inactive: all other assays above

C=CC(C)C#N (stereo not drawn)
not listed: [12] | [13] | [19]
inactive: all other assays above

Cc1cc(=O)[nH]c(=O)[nH]1
not listed: [11] | [13] | [19]
inactive: all other assays above

CCC1CCCCC1
not listed: [11] | [12] | [14]
inactive: all other assays above

CC(C)c1ccccc1N
not listed: [19]
inactive: all other assays above

CCCCCCCCCCCC(=O)N(CC)CC
not listed: [12] | [13] | [18] | [19]
inactive: all other assays above

CCOC(=O)CN
not listed: [12] | [19]
inactive: all other assays above

O=CC1CC1
not listed: [11]
inactive: all other assays above
